This test is described as follows: Vero cells viability counterscreen for qRT-PCR qHTS assay of selected Zika virus inhibitors. The essentials:
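Vero cells in DMEM + 4% FBS were attached overnight, then treated with compounds for 24 h. Viability was measured by CellTiter-Glo ATP luminescence after 30 min at 37 °C.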

Records with an inconclusive call do not appear. Where a call stands in place of a potency, no number is given. Unmarked numbers belong to inactive results. Activity calls are given as the source filed them. Calls follow the shape of the dose curve; as a rule, active = well fitted cell-killing curve with a large enough effect; inconclusive = small, poorly fitted or top-dose-only effect, or another doubt; inactive = flat fitted curve, though single readings scatter.

Consider `COc1cc(/C=C/c2ccccc2)c(C(=O)O)c(O)c1CC=C(C)C`, for which the Potency entry is “inactive”. With `O=C(O)CC1CCC(c2ccc(-c3ccc(Nc4ccc(C(F)(F)F)nc4)cn3)cc2)CC1` (stereo not given), the Potency entry is “inactive”.

For `CCOC(=O)c1ccc(N2C(=O)c3n[nH]c(-c4cccs4)c3C2c2ccc(Cl)cc2Cl)cc1` (stereo not given), the Potency was 25.1 µM (active). Still for that read-out and setting: in the case of `CN(C)[C@@H]1C(=O)C(C(N)=O)=C(O)[C@@]2(O)C(=O)C3=C(O)c4c(O)ccc(Cl)c4[C@@H](O)[C@H]3C[C@@H]12` it was “inactive”. As for `Cc1nc(C2CCCCC2)c(-c2ccc(S(N)(=O)=O)c(F)c2)o1`, the Potency entry was “inactive”. The same measure, in the same setting: in the case of `O=C1NC(=O)/C(=C/c2cccc(C(F)(F)F)c2)S1` it was “inactive”; in that of `Cc1cc(C)cc(C(=O)N(C)[C@H](Cc2ccc(-c3ccccc3)cc2)C(=O)N[C@@H](Cc2c[nH]c3ccccc23)C(=O)O)c1`, “inactive”. Regarding `O=C(O)c1ccc(O)c2ncc(N3CCCN(CCc4cccc5ccccc45)CC3)cc12`, the Potency entry is “inactive”. Regarding `COc1ccc(-c2ccccc2)cc1NS(=O)(=O)c1cc(Cl)cc(Cl)c1O`, the Potency entry was “inactive”. As for `COc1ccc(NS(=O)(=O)c2ccc(NS(=O)(=O)c3ccc4c(c3)OCCO4)cc2)cc1`, the Potency entry is “inactive”. Turning to `COc1cc(/C=C(\C#N)C(=O)Nc2nnc(C(F)(F)F)s2)ccc1OCc1ccc(C(F)(F)F)cc1C(F)(F)F`, the Potency result is “inactive”.

Turning to `Oc1cccc(-c2c3nc(c(-c4cccc(O)c4)c4ccc([nH]4)c(-c4cccc(O)c4)c4nc(c(-c5cccc(O)c5)c5ccc2[nH]5)CC4)C=C3)c1`, the Potency result was “inactive”. Turning to `CC(C)(C)Sc1c(CC(C)(C)C(=O)O)n(Cc2ccc(Cl)cc2)c2ccc(OCc3ccc4ccccc4n3)cc12`, the Potency result was “inactive”. For the molecule `O=C(O)c1ccc(-n2nc(-c3ccccc3O)nc2-c2ccccc2O)cc1`, the Potency result was “inactive”.

In the case of `COc1cc(C)c(C(=O)OC2C(C)OC(OC3CCC(C)C4C3C=C(C)C3/C(C)=C\CC/C(C)=C/C5(C)C=C(C(=O)O)C(C)CC56OC(=O)/C(=C(\O)C34C)C6=O)C(O)C2O)c(OC)c1` (stereo not given), the activity change, negative = cytotoxicity was 3.72% [at 10.4 µM]. With `O=C(N/N=C/c1ccc(O)c(O)c1)c1cc2ccccc2cc1O`, the Potency entry is “inactive”. In the case of `CC1(C)CCC(C)(C)c2cc3c(cc21)Sc1ccccc1N=C3c1ccc(C(=O)O)cc1`, the Potency result is “inactive”. Same read-out and setting: then `O=C(O)c1c(Sc2ccccc2)c2cc(Cl)ccc2n1Cc1ccc(Cl)cc1`, with “inactive”.

Turning to `CN(C)[C@@H]1C(=O)C(C(N)=O)=C(O)[C@@]2(O)C(=O)C3=C(O)c4c(O)cccc4C[C@H]3C[C@@H]12`, the Potency result is “inactive”. As for `O=C(Nc1ccc(Oc2ccc(Cl)cc2)c(Cl)c1)c1cc(I)cc(I)c1O`, the Potency result is “inactive”.
